Hits are enriched below; roughly 7.4% of the tested compounds scored in any of these assays.
NPC1 prom act: activators of NPC1 promoter | AID 485313 | 320,000 compounds, 2.4% hits | Huh7 NPC1 promoter luciferase reporter, 24 h | Potency, µM (doses to about 9.22 µM), inactives show at the highest dose activation, usual class: activators; further: % of control where 0% means no effect; nearly all actives have a fitted effect of over 60% in size
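Cells: Huh7 expressing luciferase under the NPC1 promoter, 1500/well. Seeded 2 h, compound added, incubated 24 h at 37 °C. Luciferase reagent, 10 min ambient, then luminescence.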
SMN2 splice up: increases expression of the SMN2 splice variant; Potency, µM (highest dose often 46.1 µM), inactives show at the top dose activity change, positive = activation, hits mostly activators; HEK293 SMN2-luciferase splicing reporter, luminescence, 30-36 h; 210,000 compounds, 2.8% hits; further: % of control where 0% means no effect; nearly all actives have a fitted effect of over 55% in size
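qHTS luciferase splicing reporter: luminescence rises when SMN2 exon 7 is included in transfected HEK293 cells. Compound exposure lasted 30-36 h at 37C, with 4.5 mM final sodium butyrate as control, followed by a ONE-Glo read.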
Rab9 promoter act: activates the Rab9 promoter; Huh7 Rab9 promoter-luciferase reporter, luminescence, 24 h; Potency, µM (doses to about 9.22 µM), without a hit: at the top dose activation, negative = inhibition, actives largely listed as activators; 320,000 compounds, 2.8% hits; AID 485297; further: % of control where 0% means no effect; nearly all actives have a fitted effect of over 60% in size
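Huh7 cells stably carrying a Rab9 promoter-luciferase reporter, 1500 cells per well in OP-MEM I with 10% FBS, treated with compound 24 hours at 37C. Luciferase activity read by luminescence after 10 minutes with Amplite reagent.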
FLuc counter: firefly luciferase modulation, counter-screen for miR-21 project | P08659 | purified FLuc, Km substrates, luminescence inhibition | Potency, µM (titrated, usually from 57.5 µM), without a hit: at the top dose activity change, negative = inhibition, actives largely listed as inhibitors | 360,000 compounds, 6.9% hits | AID 588342;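 further: plate controls were vehicle for no effect and reference inhibitor for full effect; nearly all actives have a fitted effect of over 55% in size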
Target sequence (P08659 whole entry, looked up): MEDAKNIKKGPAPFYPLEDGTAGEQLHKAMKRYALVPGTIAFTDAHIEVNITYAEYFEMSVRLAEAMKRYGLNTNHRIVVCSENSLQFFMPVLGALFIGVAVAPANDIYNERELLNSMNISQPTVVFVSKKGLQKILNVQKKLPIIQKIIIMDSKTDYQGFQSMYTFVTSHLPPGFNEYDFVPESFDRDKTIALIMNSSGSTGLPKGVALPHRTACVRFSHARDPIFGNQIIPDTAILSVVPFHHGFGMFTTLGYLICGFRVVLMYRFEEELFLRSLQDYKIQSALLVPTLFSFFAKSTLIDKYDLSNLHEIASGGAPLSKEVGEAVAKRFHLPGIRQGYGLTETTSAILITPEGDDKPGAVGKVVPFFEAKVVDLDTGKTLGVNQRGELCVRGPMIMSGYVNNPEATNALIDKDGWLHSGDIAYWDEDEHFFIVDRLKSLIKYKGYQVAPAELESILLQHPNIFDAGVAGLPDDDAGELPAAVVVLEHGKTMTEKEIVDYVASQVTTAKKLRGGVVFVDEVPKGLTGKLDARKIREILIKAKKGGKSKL
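Purified P. pyralis luciferase (10nM final) with 10uM D-luciferin and 10uM ATP (Km levels) in 50mM Tris acetate pH 7.5, 10mM Mg acetate, 0.01% Tween-20, 0.05% BSA; qHTS 6-point titration, ~60 µM downward; luminescence read.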
ELG1 genotox: genotoxicity induction in ELG1-luciferase HEK293T cells; AID 504466; HEK293T ELG1-luciferase reporter, luminescence, 16 h; 330,000 compounds, 1.3% hits; Potency, µM (series often up to 46 µM), without a hit: at the highest dose activity change, positive = activation, hits mostly activators; further: % of control where 0% means no effect; nearly all actives have a fitted effect of over 60% in size
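After overnight (16 hr) compound treatment at 37 °C, ELG1-luciferase HEK293T cells were lysed with ONE-Glo; luminescence quantified 30 min later at room temperature.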
KinaseGlo FLuc: counter-screen: inhibitors of Kinase-Glo firefly luciferase; 200,000 compounds, 0.28% hits; Kinase-Glo luciferase, ATP luminescence, 8 min; Q27757; Potency, µM (highest dose often 38.3 µM), for inactives: at the highest dose activity change, negative = inhibition, hits mostly inhibitors; AID 1379; further: on the % scale 0 is the no-effect control and ±100 the full control effect; nearly all actives have a fitted effect of over 60% in size
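Inhibition of Kinase-Glo luciferase light generation was assessed at 10 uM ATP in pH 7.2 imidazole buffer, with luminescence measured after eight minutes at ambient temperature.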
Starred values were filed as active, the others as inactive; ? = inconclusive; · = no result given; [ ] = remark or other dose. The call rests on the fitted dose curve; in most records, active means well fitted curve in the direction sought with a large enough effect; inconclusive means small, poorly fitted or top-dose-only effect, or another doubt; inactive means no such curve, though single readings can be large; an effect the other way counts as inactive or inconclusive. Potency means the concentration at half of the fitted maximal effect.

SMILES	NPC1 prom act	SMN2 splice up	Rab9 promoter act	FLuc counter	ELG1 genotox	KinaseGlo FLuc
O=c1ccc2cc(O[C@H]3OC(CO)C(O)C(O)C3O)c(O)cc2o1 (stereo partly drawn)	·	-12%	·	·	·	-12%
O=C(O)CN1CCN(CC(=O)O)CC(=O)[O][Hg][O]C(=O)C1	·	5%[9.22 µM]	·	·	·	-20%[7.66 µM]
Cc1cc[c]([Sb]2[O]C([C@H](O)[C@H](O)C(=O)O)[C@@H](CO)[O]2)cc1 (stereo partly drawn)	·	3%[9.22 µM]	·	·	·	0%[7.66 µM]
COc1ccc(NC(=O)CCc2nc(C3=CCN(Cc4cccc(C)c4)CC3)no2)c(OC)c1	·	·	·	-16%	·	·
O=C1NC(=O)C(=Cc2ccc(-c3ccccc3[N+](=O)[O-])o2)C(=O)N1	-2%	·	-1%	?	15%	·
Cc1cccc(-n2c(/C=C/c3ccccc3O)nc3ccccc3c2=O)c1	·	-39%	·	0%	·	·
COc1cc(/C=C/c2nc3ccccc3c(=O)n2-c2ccccc2O)ccc1O	1%	·	1%	17µM*	11%	·
ClCc1ccccc1	·	3%	·	·	·	·
Cc1ccc(Cn2cccc(C(=O)Nc3nc4ccc(C)cc4s3)c2=O)cc1	·	·	·	-11%	·	·
O=C(Oc1ccc2ccc(OC(=O)N3CCOCC3)cc2c1)N1CCOCC1	3%	-33%	4%	?	8%	-4%
Oc1cccc(Cl)c1	·	-1%	·	·	·	·
CC(C)(C)n1cc(C(=O)c2ccc3ccccc3c2O)cn1	0.45µM*	-72%	0.56µM*	0.67µM*	?	-4%
Oc1c(Cl)cc(Cl)cc1Cl	·	-1%	·	·	·	·
O=c1[nH]c(=S)[nH]c(O)c1N=Nc1cccc(S(=O)(=O)N2CCOCC2)c1	1%	·	-1%	2%	1%	·
COc1ccc(CN2C(=O)NC(=O)/C(=C\c3cc(OC)c(OC)c(OC)c3)C2=O)cc1	1%	-42%	0%	19µM*	5%	3%
CCOc1cccc(CC(=O)NCc2ccc3c(c2)CCN3C(=O)c2cccc(C)c2)c1OCC	·	-51%	·	?	·	·
CCN(CC)C(=O)c1ccc(NC(=O)c2cccc(F)c2)cc1	20%	0%	18%	15µM*	?	-22%
CCc1ccc2nc(N3CCC(C(=O)N4CCC5(CC4)OCCO5)CC3)sc2c1	0%	-83%	12%	9.5µM*	?	2%
CCn1c(C(=O)N2CCC(C(=O)N3CCC4(CC3)OCCO4)CC2)cc2sccc21	2%	-12%	-11%	6%	2%	-3%
Brc1cccc(-c2ccccc2)c1	·	7%	·	·	·	·
O=c1c2ccccc2nc(-c2ccc(-c3ccccc3)cc2)n1-c1ccncc1	-1%	-20%	-3%	17µM*	-4%	3%
CCC(=O)c1ccc(OC(=O)N(C)c2ccccc2)cc1	2.8µM*	11µM*	2.2µM*	?	15µM*	-1%
Nc1ccccc1C(=O)OCCOc1ccccc1	0.35µM*	7.9µM*	0.4µM*	0.6µM*	0.92µM*	13%
c1ccc(CCNCc2ccccc2)cc1	-5%	17%	0%	3%	1%	6%
NS(=O)(=O)c1ccc(N=Nc2c(O)[nH]c(=S)[nH]c2=O)cc1	-1%	·	9%	?	-3%	·
SMILES	NPC1 prom act	SMN2 splice up	Rab9 promoter act	FLuc counter	ELG1 genotox	KinaseGlo FLuc
O=C1N[C@@]2(CN3CCC2CC3)C(=O)N1CN(Cc1ccccc1)c1ccccc1	·	2%[9.22 µM]	·	·	·	-3%[7.66 µM]
Cc1ccc(O)cc1C	·	1%	·	·	·	·
CCOc1ccc(C(=O)Nc2cccc(C(=O)OCc3cc(=O)n4nc(C5CC5)sc4n3)c2)cc1	·	·	·	1.9µM*	·	·
C#CCO	·	-4%	·	·	·	·
O=C(CN1CCCCC1)c1ccccc1F	-22%	6%	4%	3%	-1%	-4%
Cn1c(O)c(/C=N/c2ncccn2)c(=O)n(C)c1=O	2%	14%	-1%	4%	-1%	-5%
CCCCOC(=O)c1ccccc1N	·	-6%	·	·	·	·
O=C(COC(=O)c1cccc(NC(=O)c2ccc(Br)cc2)c1)c1ccc(Br)cc1	·	14%	·	4.3µM*	·	·
Cc1cccc(Cn2cccc(C(=O)Nc3nc4ccccc4s3)c2=O)c1	·	·	·	6µM*	·	·
CCN(CC)c1ccc(/C=C/[N+](=O)[O-])cc1	-6%	14%	-3%	19µM*	?	-1%
COC(=O)C(O)(c1ccc(NC(=O)c2cccs2)cc1)C(F)(F)F (stereo not drawn)	26%	·	?	15µM*	17%	·
COC(=O)C(O)(c1ccc(NC(=O)NC2CCCCC2)cc1)C(F)(F)F (stereo not drawn)	?	?	?	12µM*	?	1%
CCC(=O)Oc1ccc(C(=O)Nc2cccc(C(=O)c3ccccc3)c2)cc1	3%	-25%	2%	17µM*	-9%	-7%
O=C(O)C(Cl)(Cl)Br	·	-4%	·	·	·	·
Cc1ccc(-c2nn3c(C)nnc3c3ccccc23)cc1S(=O)(=O)NCCO	-1%	?	0%	0%	?	-1%
COc1ccc2nc(N3CCN(C(=O)CS(=O)(=O)c4ccc(C)cc4)CC3)sc2c1	·	·	·	4.8µM*	·	·
c1ccc(NC2=Nc3ccccc3CC2)cc1	?	11%	?	?	16µM*	3%
COc1ccc(-c2cc(=Nc3cccc(C(=O)O)c3)c3cc(C)ccc3o2)cc1	-1%	·	?	9.5µM*	5.8µM*	0%
COc1ccc(N=Nc2c(O)[nH]c(=S)[nH]c2=O)cc1	1.6µM*	18µM*	1.8µM*	6µM*	?	?
